# According to ChEMBL document CHEMBL3988442, “University of Dundee, Small-Polar-MMV Screening Library” (2021):
# Hit rate of the full screen: of about 66,000 compounds, about 960 (1.5%) showed an effect of 50% or more. What follows is part of a selection rich in strong results, with near analogues and random picks from the rest.
# System: Trypanosoma brucei
# Assay: Trypanosoma brucei 72 hour study
# Type: functional, organism-based
# Set-up: scale not given: in the data most compounds retested in dose-response had high values
smiles,measurement,setting,value
CCn1ccnc1C1CCN(Cc2cccc(Cl)c2)CC1,Percent Effect,"30 µM, 30.03 µM",-40.4%
COc1ccccc1CC1CCCN(CCN2CCOC2=O)C1 (configuration not stated),Percent Effect,"30.3 µM, […]",99.68%
Cc1cccc(S(=O)(=O)N2CC[C@H]3CO[C@H](CN(C)C)[C@H]3C2)c1.O=C(O)C(F)(F)F,Percent Effect,"30 µM, 30.03 µM",25.11%
COc1cc(C)c(C)cc1S(=O)(=O)NCC(O)c1cccn1C (configuration not stated),Percent Effect,"30.3 µM, […]",93.04%
Cc1cc(NC(=O)c2ccc(CN3CC[C@H](O)C3)cc2)ccc1F,Percent Effect,"30.3 µM, […]",41.32%
CN(C)C(=O)CN1CCc2ncnc(NC3CCC3)c2CC1.O=C(O)C(F)(F)F,Percent Effect,"30.3 µM, […]",-31.13%
CCc1noc(CNCCn2cc(C)cn2)n1,Percent Effect,"30.3 µM, […]",-10.46%
Fc1ccc(CNCc2nnc3n2CC(C(F)(F)F)CC3)cc1 (configuration not stated),Percent Effect,"30 µM, 30.03 µM",-35.58%
Cc1ccc(-n2cc(CN3CCOCC3)c(-c3cccc(C)c3)n2)cc1,Percent Effect,"30.3 µM, […]",3.807%
Fc1ccc(-c2nccnc2C2CCCNC2)cc1 (configuration not stated),Percent Effect,"30.3 µM, […]",-3.462%
O=C(Cc1ccccc1F)N1CCCCC1c1ccn2ccnc2n1 (configuration not stated),Percent Effect,"30.3 µM, […]",-17.08%
CCS(=O)(=O)N1CCC2(CC1)CN(CC1CCOC1)c1ccccc12.O=C(O)C(F)(F)F (configuration not stated),Percent Effect,"30.3 µM, […]",14.83%
Cc1ccc(C)c(OCc2nnc(SCC3CCCN(C)C3)o2)c1 (configuration not stated),Percent Effect,"30.3 µM, […]",77.52%
O=C(O)C(F)(F)F.O=C(c1ccnnc1)N1C[C@H](Oc2ccccn2)[C@H]2OCCC[C@H]21,Percent Effect,"30.3 µM, […]",-55.97%
CO[C@H]1CCN(c2nnc(C)s2)C[C@@H]1Cc1cccc(C)c1.O=C(O)C(F)(F)F,Percent Effect,"30.3 µM, […]",100.1%
Cn1nc(C(=O)NCc2cccnc2)c2c1CCS(=O)(=O)C2,Percent Effect,"30.3 µM, […]",-19.1%
Cc1ncsc1C(=O)N1CC[C@@]2(O)CCN(C(=O)N3CCCC3)C[C@H]2C1,Percent Effect,"30.3 µM, […]",-70.48%
Cc1ccc(CN2CCOC3(CCCN(c4cccc(F)c4)C3)C2)o1.O=C(O)C(F)(F)F.O=C(O)C(F)(F)F (configuration not stated),Percent Effect,"30.3 µM, […]",98.9%
CC1(C)CC(N(Cc2cccnc2)Cc2cccnc2)CC(C)(C)N1.O=C(O)CC(O)(CC(=O)O)C(=O)O,Percent Effect,"30.3 µM, […]",13.11%
CCOc1ccccc1-c1cc(N)[nH]n1.Cl,Percent Effect,"30.3 µM, […]",-3.53%
CC(C)NC(=O)C1CN(Cc2ccc(F)cc2)CC12CCOCC2.O=C(O)C(F)(F)F (configuration not stated),Percent Effect,"30 µM, 30.03 µM",-12.09%
CCC(C)(COc1ncccc1Cl)NCC(=O)NCC(C)C (configuration not stated),Percent Effect,"30 µM, 30.03 µM",-31.89%
CCC1=N[C@@]2(CC[C@@H]3CN(CC4CC4)C[C@@H]32)C(=O)N1CC1CC1.O=C(O)C(F)(F)F,Percent Effect,"30 µM, 30.03 µM",-23.62%
COc1ccnc(N2CCCN(C(=O)Cc3ccc(C)s3)CC2)n1,Percent Effect,10 µM,-47.83%
Cc1cccc(CNC2CC3(CCN(CCO)CC3)c3ccccc32)n1.O=C(O)C(F)(F)F.O=C(O)C(F)(F)F (configuration not stated),Percent Effect,"30.3 µM, […]",13.54%
Cn1ncc2c1C(COCC1CC1)CN(C(=O)c1cscn1)C2.O=C(O)C(F)(F)F (configuration not stated),Percent Effect,"30 µM, 30.03 µM",21.88%
Cn1cc(CN2CCn3cc(CNC(=O)c4cccn4C)nc3C2)cn1.O=C(O)C(F)(F)F,Percent Effect,"30 µM, 30.03 µM",21.81%
N#Cc1cccnc1N1CCC(C2CCCCCN2C(N)=O)CC1 (configuration not stated),Percent Effect,"30.3 µM, […]",5.33%
N#Cc1cccnc1N1CCC(C2CCCCCN2C(=O)C2CC2)CC1 (configuration not stated),Percent Effect,"30.3 µM, […]",53.48%
CC(=O)N1CCCCCC1C1CCN(c2ncccc2C#N)CC1 (configuration not stated),Percent Effect,"30.3 µM, […]",13.42%
Cn1cnnc1-c1ccnc(NCc2ccccc2)c1,Percent Effect,"30.3 µM, […]",5.527%
Cn1nccc1CN1CCOC(c2cccc(Nc3ccccn3)n2)C1 (configuration not stated),Percent Effect,"30.3 µM, […]",100.5%
Br.Cn1nccc1CN1CCOC(c2cccc(-c3cncnc3)n2)C1 (configuration not stated),Percent Effect,"30.3 µM, […]",-1.234%
Cn1nccc1CN1CCOC(c2ccc(-c3cncnc3)cn2)C1 (configuration not stated),Percent Effect,"30.3 µM, […]",1.674%
NC(=O)c1cc(NC(=O)N2CCCCCC2)ccc1F,Percent Effect,"30 µM, 30.03 µM",-43.72%
NC(=O)c1cc(NC(=O)N2CCOCC2)ccc1F,Percent Effect,"30 µM, 30.03 µM",-9.926%
O=C(Nc1ccc(F)c(Br)c1)N1CCCC1,Percent Effect,"30 µM, 30.03 µM",97.43%
CC(C)CN1CCC2(C=C(C(=O)N(C)C)c3ccccc32)CC1.O=C(O)C(F)(F)F,Percent Effect,"30.3 µM, […]",-83.33%
Cc1ccc(CN2CCn3cc(CNC(=O)c4cnn(C)c4)nc3C2)s1.O=C(O)C(F)(F)F,Percent Effect,"30 µM, 30.03 µM",-34.09%
CC(C)C(=O)N1CCC2(CC1)COCCN2Cc1ccc(F)cc1.O=C(O)C(F)(F)F,Percent Effect,"30 µM, 30.03 µM",21.09%
Cc1cc2c(=O)n3c(nc2s1)CCN(Cc1cncn1C)CC3.Cl,Percent Effect,"30.3 µM, […]",6.762%
CCOc1ccc(C#N)cc1NCC(=O)OC,Percent Effect,"30.3 µM, […]",-4.293%
same,Percent Effect,"10 mM, 10 mM as filed; unlikely as a test dose",-28.98%
CCNC(=O)NC(=O)CNc1cc(C#N)ccc1OCC,Percent Effect,"30.3 µM, […]",-6.445%
same,Percent Effect,"10 mM, 10 mM as filed; unlikely as a test dose",-44.56%
CCCNC(=O)CNc1cc(C#N)ccc1OCC,Percent Effect,"30 µM, 30.03 µM",58.39%
CNC(=O)CN(C)C(=O)Cc1csc(C(C)C)n1,Percent Effect,"30 µM, 30.03 µM",70.2%
CC(C)c1nc(CN(C)C(=O)[C@H](N)Cc2ccc(Cl)cc2)cs1,Percent Effect,"30 µM, 30.03 µM",-3.528%
CC(C)c1nc(CN(C)C(=O)c2ccc3c(c2)OCO3)cs1,Percent Effect,"30 µM, 30.03 µM",56.82%
CC(C)c1nc(CN(C)C(=O)C(O)c2ccc(Cl)cc2)cs1 (configuration not stated),Percent Effect,"30 µM, 30.03 µM",3.875%
CCN(CC)C(=O)Cc1csc(C(C)C)n1,Percent Effect,"30 µM, 30.03 µM",-85.89%
CC(C)c1nc(CN(C)C(=O)c2ccc3c(c2)OCC(=O)N3)cs1,Percent Effect,"30 µM, 30.03 µM",17.57%
CC(C)C[C@@H](N)C(=O)N(C)Cc1csc(C(C)C)n1,Percent Effect,"30 µM, 30.03 µM",100.6%
CC(C)c1nc(CN(C)C(=O)CCc2ccc3c(c2)OCO3)cs1,Percent Effect,"30 µM, 30.03 µM",12.36%
CCN(CC(=O)NC)C(=O)Cc1csc(C(C)C)n1,Percent Effect,"30 µM, 30.03 µM",-25.08%
Cc1cccc(CN2C(=O)CO[C@@H]3CN(C4CCOCC4)C[C@H]32)c1.O=C(O)C(F)(F)F,Percent Effect,"30 µM, 30.03 µM",-46.8%
O=C(O)C(F)(F)F.O=C(c1ccco1)N1C[C@H]2CCCN(CC3CC3)[C@H]2C1,Percent Effect,"30 µM, 30.03 µM",-18.48%
